Laboratory results reported in PubChem BioAssay AID743383 (National Center for Advancing Translational Sciences (NCATS), 2014).
Active and inactive are the calls of the source. The call rests on the fitted dose curve.

Target: Phosphatidylinositol 5-phosphate 4-kinase type-2 alpha (Homo sapiens) (UniProt P48426)
Assay: qHTS for Inhibitors of PI5P4K: PI5P4K-alpha 32P-ATP TLC Secondary Assay for Probe SAR
Details: recombinant PI5P4K-alpha, 32P-ATP TLC PI(4,5)P2 formation
From the text: In addition to finding PI5P, we discovered the type II phosphatidylinositol 5-phosphate 4-kinase (PI5P4K) family (alpha, beta, gamma isoforms) that catalyze the conversion of PI5P to PI(4,5)P2. Alternatively, PI(4,5)P2 can also be synthesized through phosphatidylinositol-4-phosphate (PI4P) by the type I phosphatidylinositol 4-phosphate 5-kinases (PI4P5K). These PI5P4K enzymes therefore represent one way by which cells can regulate endogenous PI5P levels and play important roles in insulin signaling and in stress responses. […] A qHTS PI5P4K-alpha ADP-Glo assay was developed to identify specific modulators of human PI5P4K, phosphatidylinositol-5-phosphate 4-kinase (Type II PIPK). To confirm that the active compounds and their analogs were true and selective inhibitors, a secondary Thin-layer Chromatography (TLC) assay against recombinant PI5P4K-alpha, PI4P5K-alpha or PI5P4K-beta that utilize a radioactively labeled ATP were developed. The data herein are the result of the PI5P4Kalpha TLC assay. […]
The kinase reaction was carried out in a total of 50 microL of kinase buffer (50 mM HEPES pH 7.4 and 10 mM MgCl2) containing 20 microM of the lipids that were suspended by sonication. […] The radiolabeled product, PI(4,5)P2, was quantified with a phosphorimager (Molecular Dynamics, STORM840, GE Healthcare, Waukesha, WI, USA).

Sequence of Phosphatidylinositol 5-phosphate 4-kinase type-2 alpha (Homo sapiens) (P48426 whole entry, looked up): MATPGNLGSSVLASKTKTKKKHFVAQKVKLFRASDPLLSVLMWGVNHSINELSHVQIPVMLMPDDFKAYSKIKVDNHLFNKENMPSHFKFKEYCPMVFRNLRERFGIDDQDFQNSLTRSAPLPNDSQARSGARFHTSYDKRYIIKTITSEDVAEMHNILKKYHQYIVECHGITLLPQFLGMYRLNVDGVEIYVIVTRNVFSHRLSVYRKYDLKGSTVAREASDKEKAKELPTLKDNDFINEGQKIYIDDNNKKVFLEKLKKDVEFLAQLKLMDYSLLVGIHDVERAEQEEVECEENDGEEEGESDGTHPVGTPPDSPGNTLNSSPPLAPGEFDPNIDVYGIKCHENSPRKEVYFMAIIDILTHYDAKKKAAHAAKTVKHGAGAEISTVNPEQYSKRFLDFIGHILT

SMILES	Potency
O=C1Nc2ccc(C(=O)c3ccco3)cc2/C1=C/c1cc(Cl)c(O)c(Cl)c1	18 nM (active)
